# PrP 5UTR inh – suppresses PrP 5' UTR mRNA reporter expression; cell-based PrP 5' UTR mRNA reporter, plate reader; inhibition, % (test concentration not listed); hit rate 0.35% among 340,000; AID 488862; in the data active = inhibition above about 52%; note: 0 = median of the neutral control wells
# PfHsp40 yeast – rescue of PfHsp40-mediated yeast toxicity; S. cerevisiae expressing PfHsp40, growth rescue, ATP luminescence; growth rescue, % at 12.5 µM; hit rate 0.68% among 340,000; AID 504582; in the data active = growth rescue above about 28%, passing the limit was not always enough;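 note: yeast W303a lacking pdr1 and pdr3 grown in galactose medium; growth measured after three days at 30 °C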
# SSB-PriA inh – K. pneumoniae PriA-SSBct interaction inhibition; AlphaScreen SSBct-PriA binding, biotinylated peptide; inhibition, % at 33 µM; hit rate 0.6% among 430,000; AID 1272365; in the data active = inhibition mostly above about 37%, no sharp cut-off; inactive = mostly below about 20%;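 note: plate controls were negative control peptide for no effect and reference peptide for full effect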
# RecA intein inh – blocks M. tuberculosis RecA intein splicing; P9WHJ3; cell-free RecA intein splicing, fluorescence; inhibition, % (concentration not given with the values); hit rate 0.75% among 290,000; AID 2221; in the data active = inhibition above about 30%;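 note: 0% = vehicle wells and 100% = reference inhibitor control wells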
# Target sequence (P9WHJ3 whole entry, looked up): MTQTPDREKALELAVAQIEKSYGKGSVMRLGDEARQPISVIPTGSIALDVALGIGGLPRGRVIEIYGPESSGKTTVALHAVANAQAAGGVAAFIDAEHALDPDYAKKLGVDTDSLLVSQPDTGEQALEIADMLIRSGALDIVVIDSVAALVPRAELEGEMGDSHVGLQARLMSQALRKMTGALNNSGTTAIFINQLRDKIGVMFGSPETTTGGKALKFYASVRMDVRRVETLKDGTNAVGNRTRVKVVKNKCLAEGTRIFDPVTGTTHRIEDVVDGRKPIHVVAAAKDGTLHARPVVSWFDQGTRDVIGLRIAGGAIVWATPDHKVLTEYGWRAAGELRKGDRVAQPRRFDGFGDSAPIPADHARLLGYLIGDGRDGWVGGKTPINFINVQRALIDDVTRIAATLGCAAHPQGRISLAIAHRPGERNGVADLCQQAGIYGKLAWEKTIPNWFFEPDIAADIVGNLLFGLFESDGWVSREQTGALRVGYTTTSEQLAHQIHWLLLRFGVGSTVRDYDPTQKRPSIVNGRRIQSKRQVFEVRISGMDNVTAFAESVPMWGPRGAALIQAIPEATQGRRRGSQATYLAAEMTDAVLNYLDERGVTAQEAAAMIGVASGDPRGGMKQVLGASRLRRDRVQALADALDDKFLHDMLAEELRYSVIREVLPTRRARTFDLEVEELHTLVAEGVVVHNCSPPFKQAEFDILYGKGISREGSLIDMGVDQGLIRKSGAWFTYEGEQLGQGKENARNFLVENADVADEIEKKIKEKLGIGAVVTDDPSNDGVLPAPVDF
# PrPC surface inh – reduces human prion protein on the cell surface; AID 720596; hit rate 0.43% among 370,000; inhibition, % at 13.8 µM; P04156; cell surface PrPC, TR-FRET read-out; in the data active = inhibition above about 24%; note: 0% = median of the test wells and 100% = reference compound wells
# BJeLR lethal – kills HRASV12-expressing BJeLR cells; AID 1554; inhibition, % (test concentration not listed); hit rate 0.17% among 300,000; BJeLR (HRASV12) viability, CellTiter-Glo ATP luminescence, 48 h; in the data active = inhibition above about 50%
# GFP chromo cs – counter-screen GFP chromophore formation inhibition. EC50, µM. cell-free GFP chromophore formation, fluorescence. hit rate 83% among 2,100. shares compounds with RecA intein inh; call rule not given here
# Active calls of the source: *; nt = not tested or not shown. Most compounds without a hit are left out; they make up all but 1.9% or so of the library.
SMILES,PrP 5UTR inh,PfHsp40 yeast,SSB-PriA inh,RecA intein inh,PrPC surface inh,BJeLR lethal,GFP chromo cs
CC1CC(=O)c2c(cc3c(-c4c(O)cc(O)c5c(O)c6c(cc45)OC(C)CC6=O)c(O)cc(O)c3c2O)O1 (stereo unspecified),-28,102*,-4,96*,nt,-11,2.5*
CCc1ccc(C2C(C#N)=C(N)C(C#N)(C#N)C3=CCC(C(C)(C)C)CC32)cc1 (stereo unspecified),-3,0,0,30*,nt,-3,15*
CCOc1ccccc1CNc1ccc(O)cc1,-29,2,10,82*,-13,0,23*
CCOc1cc(CNc2ccc3cn[nH]c3c2)ccc1OC,-29,0,-7,77*,-16,-12,12*
N#C/C(=C\c1ccc(OCc2ccccc2)cc1)C(=O)Nc1cccnc1,nt,nt,-5,nt,nt,nt,nt
N#CC1=C(N)Oc2n[nH]c(-c3cccs3)c2C1c1cccs1 (stereo unspecified),-7,0,5,79*,2,-19,11*
CCC1C(=O)N(c2nc(C)cc(C)n2)N=C1C (stereo unspecified),-15,0,-14,67*,9,10,20*
CCOC(=O)c1ccc(NC(=O)c2nc(S(=O)(=O)Cc3ccccc3)ncc2Cl)cc1,-5,-1,-4,27,1,22,nt
O=C(CNC(=O)c1ccccc1)N/N=C/c1ccc([N+](=O)[O-])o1,-21,-2,nt,58*,-50,-1,>38
CC(C)=CC(=O)Nc1ccc(I)cc1,nt,nt,-19,nt,nt,nt,nt
COc1cccc2sc(N3CCCC3)nc12,nt,nt,2,nt,nt,nt,nt
CCOC(=O)c1c(NC(C)=O)sc2c1CCC(C=NCCCN(CC)CC)=C2Sc1ccccc1,6,4,18,61*,nt,-11,0.37*
COC(=O)c1cc(-c2ccccc2OC)n[nH]1,nt,nt,-19,nt,nt,nt,nt
COc1cc(C(c2c(C)[nH][nH]c2=O)c2c(C)[nH][nH]c2=O)ccc1OS(=O)(=O)c1ccc(C)cc1,-7,-1,-15,98*,-3,3,0.44*
CC1=C(C(=O)OC(C)C)C2(O)C(=O)c3ccccc3C2(O)N1 (stereo unspecified),0,0,-13,32*,0,1,27*
O=S(=O)(N[C@H]1C[C@@H](NS(=O)(=O)OCC(Cl)(Cl)Cl)C2CCCCC21)OCC(Cl)(Cl)Cl (stereo partly specified),-34,2,-12,32*,-6,-2,>38
COc1cc(C(c2c(C)[nH][nH]c2=O)c2c(C)[nH][nH]c2=O)ccc1OS(=O)(=O)c1ccccc1,-23,-2,-20,95*,1,-15,0.44*
O=[N+]([O-])c1ccc(N2CCOCC2)c(S(=O)(=O)N2CCOCC2)c1,-1,2,-10,1,-6,-3,nt
Cc1cccc(CS(=O)(=O)c2ncc(Cl)c(C(=O)NCc3ccc4c(c3)OCO4)n2)c1,-7,21,-4,51*,-3,11,11*
COc1cc(C2CC(c3cccs3)=NN2C(=O)CCl)ccc1OC(F)F (stereo unspecified),-4,0,-8,80*,0,96*,1.8*
COc1ccccc1-c1nc(C#N)c(N2CCC(Cc3ccccc3)CC2)o1,-11,-1,16,8,3,1,nt
COc1cccc(CN2CCN(Cc3ccc(C#CC(C)(C)O)s3)CC2CCO)c1 (stereo unspecified),-5,0,2,77*,-3,-4,>38
CCCCc1ccc(NC(=O)CSCc2cc(=O)[nH][nH]2)cc1,nt,-1,6,64*,6,-8,17*
COc1ccccc1CN1CCSCC1,-15,-1,4,33*,9,-1,25*
COC(=O)c1ccc(Oc2nc(C)cc(Oc3ccccc3)n2)cc1,-27,2,-32,3,7,-3,nt
SMILES,PrP 5UTR inh,PfHsp40 yeast,SSB-PriA inh,RecA intein inh,PrPC surface inh,BJeLR lethal,GFP chromo cs
COC1=C(c2ccccc2)C(=O)c2ccccc2C1=O,-30,224*,-14,69*,-24,nt,14*
Nn1c(SCc2cccc3ccccc23)nnc1-c1n[nH]c2c1CCC2,nt,nt,nt,nt,0,nt,nt
N#CC1=C(N)Oc2n[nH]c(-c3cccs3)c2C1c1ccccc1C(=O)O (stereo unspecified),-7,-1,-5,76*,-2,-3,12*
FC(F)(F)c1nnc(-c2ccccc2)nc1Oc1ccc(Cl)cc1Cl,-17,0,-18,61*,8,-7,0.45*
O=C(CSc1nc(=O)n(Cc2ccncc2)c2c1CCCC2)N1CCN(c2ccccc2)CC1,nt,nt,-17,nt,nt,nt,nt
CCCCNC(=O)c1c(N)n(Cc2ccc3c(c2)OCO3)c2nc3ccccc3nc12,-21,1,1,68*,-2,-3,>38
Cc1[nH]n(-c2ccccc2)c(=O)c1C(c1cccc([N+](=O)[O-])c1O)c1c(C)[nH]n(-c2ccccc2)c1=O,-9,-1,27,93*,-10,-7,1.3*
CCOC(=O)c1[nH]c(=O)c2ccccc2c1O,-23,0,-9,56*,7,6,26*
NC(=O)c1ccccc1NC(=O)c1ncc(-c2ccc(Cl)cc2)o1,nt,nt,-4,nt,nt,nt,nt
CC(C)c1[nH]nc2c1C(c1ccc(OC(=O)c3ccco3)cc1)C(C#N)=C(N)O2 (stereo unspecified),-9,1,20,46*,-1,1,20*
O=C(NC1=NCCS1)c1ccccc1Cl,-11,0,-4,-1,-6,-10,nt
Cc1ccc(Sc2ccc(NC(=O)CCl)cc2)cc1C,9,457*,-9,66*,1,-1,7.3*
COc1ccccc1OCC(=O)NCCCn1cccc1,nt,nt,-4,nt,nt,nt,nt
CC(=O)N1CCC2(CC1)C(C#N)=C(N)Oc1n[nH]c(C)c12,-6,0,-14,79*,2,-1,15*
Cc1[nH]n(-c2ccccc2)c(=O)c1C(c1ccc(C(=O)O)cc1)c1c(C)[nH]n(-c2ccccc2)c1=O,-19,-1,7,96*,-8,4,1.2*
Cc1cnc(C=NNC(N)=S)c2cccc(N)c12,10,-2,14,nt,-2,nt,nt
O=c1[nH]c(CCl)nc2cc(-c3ccc(F)cc3)sc12,-81,1,-20,36*,7,7,31*
CC(C)C[C@H]1C(=O)N2CCC[C@H]2[C@]2(O)O[C@](NC(=O)[C@@H]3C=C4c5cccc6[nH]c(Br)c(c56)CC4N(C)C3)(C(C)C)C(=O)N12 (stereo partly specified),-19,6,16,56*,-21,-5,>38
CCOC(=O)c1c(C(F)(F)F)cc(-c2ccc(F)cc2)nc1C,-11,0,-90,-2,8,16,nt
Cc1ccc(CNC(=O)c2ccc(S(=O)(=O)N3CCCC3)cc2)cc1,nt,nt,nt,nt,4,nt,nt
O=C1C(Cc2ccccc2)Nc2ncnc(N3CCc4ccccc4C3)c2N1Cc1ccc(Cl)cc1 (stereo unspecified),-5,38*,-5,33*,nt,11,>38
Oc1ccc(C=NNc2nncc(-c3ccccc3)n2)cc1,nt,nt,11,nt,nt,nt,nt
O=C(CN1C(=O)c2ccccc2C1=O)Nc1ccc2c(c1)OCCO2,nt,nt,-7,nt,nt,nt,nt
O=C(CCSc1ccccc1)Nc1cnoc1,nt,nt,6,nt,nt,nt,nt
CCOC(=O)c1nn(-c2ccccc2C)c(=O)cc1NCCc1c[nH]c2ccccc12,nt,nt,15,nt,nt,nt,nt

# Screens (PubChem)
